Measured values published in the supplement of paper PMC7866885, “A novel bicyclic 2,4-diaminopyrimidine inhibitor of Streptococcus suis dihydrofolate reductase” (PeerJ, 2021).
± gives the standard deviation.

Legend:
Streptococcus suis HE06 = assay: percent growth relative to DMSO control; higher = less growth inhibition; conditions: 10 µM; incubation time 18 h
Experimental: (§1)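 CLSI broth microdilution: 5x10^4 CFU of Streptococcus suis (strain P1/7 or HE06) incubated with 10 µM Pathogen Box compound in cation-adjusted Mueller Hinton broth, 37 °C, 5% CO2, 18 h. Growth read as OD600 and expressed as percent of the DMSO-treated control (100%); mean ± SD of three independent experiments.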

Streptococcus suis P1/7 = assay: as above; conditions: 10 µM; incubation time 18 h
Experimental: as §1

SMILES	percent growth (Streptococcus suis HE06) [%]	percent growth (Streptococcus suis P1/7) [%]
COc1ccc(Nc2ccccc2NC(=O)c2ccc(O)nc2)cc1	86.7 ± 11	99.1 ± 41
COc1cccc(CC(=O)N2CCC(n3c(C)nc4ccc(F)cc43)CC2)c1	104 ± 52	65.2 ± 15
COc1cccc(OCC(=O)c2ccc(Br)cc2)c1	57.7 ± 50	81.9 ± 9.6
Cc1ccc2[nH]c(C3CCCNC3)c(-c3ccncc3)c2c1 (centres undefined)	108 ± 31	89.8 ± 7.2
Nc1ccc2ncnc(Nc3ccc(OCc4cccc(F)c4)c(Cl)c3)c2c1	111 ± 9.4	81.2 ± 18
Cc1noc(C)c1C(=O)N1CCCC(c2[nH]c3c(C)cccc3c2-c2ccncc2)C1 (centres undefined)	90.2 ± 6.2	90.5 ± 20
OCCc1ccc(Nc2nccc(-c3nnc4ccccn34)n2)cc1	92.9 ± 6.6	88.5 ± 13
c1csc(-c2cnc3sc(NCC4CCOCC4)nn23)c1	109 ± 22	91.2 ± 16
CC(c1cc(Cl)cc(Cl)c1)N(C)c1ncc2c(N)nc(N)nc2n1 (centres undefined)	84.7 ± 21	57.6 ± 42
COc1ccc2nc(C)cc(OCC(=O)Nc3ccccc3OC)c2c1	89.9 ± 9.3	67.6 ± 16
O=C(Nc1nc(-c2ccccn2)cs1)c1cncn1-c1ccccc1	13.4 ± 19	5.15 ± 6.6
CCOC(=O)c1cc(-c2csc(Nc3c(C)cc(C)cc3C)n2)on1	91.3 ± 6	108 ± 60
COc1nc2ccc(Br)cc2cc1[C@@H](c1ccccc1)[C@@](O)(CCN(C)C)c1cccc2ccccc12	59.8 ± 13	68.8 ± 37
C[C@H]1COc2c(N3CCN(C)CC3)c(F)cc3c(=O)c(C(=O)O)cn1c23	1.93 ± 0.63	1.55 ± 1.7
NCCC(O)C(=O)N[C@@H]1C[C@H](N)[C@@H](OC2O[C@H](CN)[C@@H](O)[C@H](O)[C@H]2O)[C@H](O)C1OC1O[C@H](CO)[C@@H](O)[C@H](N)[C@H]1O (some centres undefined)	104 ± 4.8	87.5 ± 38
CCCc1ccc(S(=O)(=O)Nc2ccc(CN3CCN(CC4CC4)CC3)cc2)cc1	88 ± 15	94.1 ± 34
N=C(N)c1ccc(OCCCCCOc2ccc(C(=N)N)cc2)cc1	146 ± 200	37.1 ± 32
CN1CCN(CCCOc2ncc(Nc3ncc(-c4ccc(C(F)(F)F)c(F)c4)nc3C(N)=O)cn2)CC1	114 ± 43	97.2 ± 9.4
Cc1ccccc1CN1CCC(O)(c2ccc(Cl)c(C(F)(F)F)c2)CC1	93.7 ± 15	102 ± 50

SMILES	percent growth (Streptococcus suis HE06) [%]	percent growth (Streptococcus suis P1/7) [%]
CN1CCN(S(=O)(=O)c2ccc(-c3ccc4c(Nc5ccc6nn[nH]c6c5)ccnc4c3)cc2)CC1	103 ± 42	63 ± 23
CC(Oc1ccccc1)C(=O)Nc1nc(-c2ccccn2)cs1 (centres undefined)	2.67 ± 2.8	2.35 ± 2.4
COc1ccc(N(CCc2cccc(C)n2)C(=O)C2CCCCC2)cc1	115 ± 37	105 ± 28
CC1CC1C(=O)NC1CCN(CC2(c3ccccc3)CCCCC2)CC1 (centres undefined)	76.8 ± 15	71.1 ± 43
COc1ccc2nccc(NC(=O)C3CCN(CCc4ccc(Cl)cc4)CC3)c2n1	74.3 ± 59	28.6 ± 47
CN1CCCC1CCO[C@](C)(c1ccccc1)c1ccc(Cl)cc1 (some centres undefined)	86.3 ± 9.2	78.1 ± 43
COc1ccccc1C(C)NCC(=O)Nc1cc(C(F)(F)F)ccc1Cl (centres undefined)	86.8 ± 5.4	112 ± 23
COc1cncc(-c2cncc(N3CCN(c4ccncc4)CC3)n2)c1	87.2 ± 26	64.3 ± 15
CCCCS(=O)(=O)Nc1ccc2cnn(C)c2c1	92.3 ± 11	73 ± 10
CC[C@@H]([C@H](C)O)n1ncn(-c2ccc(N3CCN(c4ccc(OC[C@@H]5CO[C@@](Cn6cncn6)(c6ccc(F)cc6F)C5)cc4)CC3)cc2)c1=O	76.2 ± 4.8	77.5 ± 0.79
CC(C)n1ncc2c(C(=O)NCC(c3cccs3)N3CCOCC3)cc(-c3ccccc3)nc21 (centres undefined)	89.9 ± 4.6	106 ± 36
CC(=O)NCC1CN(c2ccc(-c3ccc(CNCc4cn[nH]n4)cc3)c(F)c2)C(=O)O1 (centres undefined)	0.542 ± 0.94	0.637 ± 0.99
C[C@@H]1[C@H](O)[C@@H](C)/C=C/C=C/C=C/C=C/C=C/C=C/C=C/[C@H](O[C@@H]2O[C@H](C)[C@@H](O)[C@H](N)[C@@H]2O)C[C@@H]2O[C@](O)(C[C@@H](O)C[C@@H](O)[C@H](O)CC[C@@H](O)C[C@@H](O)CC(=O)O[C@H]1C)C[C@H](O)[C@H]2C(=O)O	97.2 ± 8.6	92.3 ± 14
c1ccc(Oc2ccc(-c3cncc(-c4ccc5[nH]ccc5c4)n3)cc2)cc1	109 ± 24	83.7 ± 20
COc1ccc(CCN2CCC(NCc3cccc(N(C)C)c3)CC2)cc1	98.6 ± 35	67.3 ± 22
COc1ccc(C2(C(=O)Nc3ccc(Br)cc3)CCCC2)cc1	120 ± 25	92.5 ± 15
CC(C)(C)C1CCC(CC2=C(O)C(=O)c3ccccc3C2=O)CC1 (centres undefined)	17.3 ± 28	36.3 ± 11
CCC(C)NC(=O)c1ccc(NC(=O)C2(c3ccccc3)CCCC2)cc1 (centres undefined)	105 ± 27	78.1 ± 25
